# Data published in ChEMBL document CHEMBL1961873, “Compounds: GSK PKIS; Assays: Nanosyn kinase panel” (2012).
# Experiments:
# [1] = biological target: Tyrosine-protein kinase Fyn (Homo sapiens) (UniProt P06241); conditions: at 1 µM
# [2] = biological target: Tyrosine-protein kinase HCK (Homo sapiens) (UniProt P08631); conditions: at 0.1 µM
# [3] = biological target: Tyrosine-protein kinase HCK (Homo sapiens) (UniProt P08631); conditions: at 1 µM
# [4] = biological target: Insulin-like growth factor 1 receptor (Homo sapiens) (UniProt P08069); conditions: at 0.1 µM
# [5] = biological target: Insulin-like growth factor 1 receptor (Homo sapiens) (UniProt P08069); conditions: at 1 µM
# [6] = biological target: Insulin receptor (Homo sapiens) (UniProt P06213); conditions: at 0.1 µM
# [7] = biological target: Insulin receptor (Homo sapiens) (UniProt P06213); conditions: at 1 µM
# [8] = biological target: Insulin receptor-related protein (Homo sapiens) (UniProt P14616); conditions: at 0.1 µM
# [9] = biological target: Insulin receptor-related protein (Homo sapiens) (UniProt P14616); conditions: at 1 µM
# [10] = biological target: T1, Tyrosine-protein kinase ITK/TSK (Homo sapiens) (UniProt Q08881); conditions: at 0.1 µM
# T1 sequence (whole entry): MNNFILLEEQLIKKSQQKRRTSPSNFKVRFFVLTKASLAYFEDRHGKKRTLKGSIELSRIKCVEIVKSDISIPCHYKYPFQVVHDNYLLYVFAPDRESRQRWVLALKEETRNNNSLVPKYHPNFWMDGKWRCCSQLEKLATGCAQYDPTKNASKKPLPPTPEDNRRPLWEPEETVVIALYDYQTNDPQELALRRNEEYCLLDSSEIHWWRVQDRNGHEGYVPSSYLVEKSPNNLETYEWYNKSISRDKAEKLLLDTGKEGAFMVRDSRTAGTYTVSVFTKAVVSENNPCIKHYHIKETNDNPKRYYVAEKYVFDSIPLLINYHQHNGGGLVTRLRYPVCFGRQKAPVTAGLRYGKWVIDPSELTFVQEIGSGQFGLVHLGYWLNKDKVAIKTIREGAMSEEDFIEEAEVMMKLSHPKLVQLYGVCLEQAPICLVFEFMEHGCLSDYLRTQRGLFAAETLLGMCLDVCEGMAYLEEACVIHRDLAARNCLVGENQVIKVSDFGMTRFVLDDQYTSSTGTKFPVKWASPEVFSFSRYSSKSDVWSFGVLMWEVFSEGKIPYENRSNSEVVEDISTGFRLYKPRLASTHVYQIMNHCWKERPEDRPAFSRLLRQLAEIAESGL
# [11] = biological target: T1, Tyrosine-protein kinase ITK/TSK (Homo sapiens); conditions: at 1 µM
# [12] = biological target: Tyrosine-protein kinase JAK1 (Homo sapiens) (UniProt P23458); conditions: at 0.1 µM
# [13] = biological target: Tyrosine-protein kinase JAK1 (Homo sapiens) (UniProt P23458); conditions: at 1 µM
# [14] = biological target: Tyrosine-protein kinase JAK2 (Homo sapiens) (UniProt O60674); conditions: at 0.1 µM
# [15] = biological target: Tyrosine-protein kinase JAK2 (Homo sapiens) (UniProt O60674); conditions: at 1 µM
# [16] = biological target: T2, Tyrosine-protein kinase JAK3 (Homo sapiens) (UniProt P52333); conditions: at 0.1 µM
# T2 sequence (whole entry): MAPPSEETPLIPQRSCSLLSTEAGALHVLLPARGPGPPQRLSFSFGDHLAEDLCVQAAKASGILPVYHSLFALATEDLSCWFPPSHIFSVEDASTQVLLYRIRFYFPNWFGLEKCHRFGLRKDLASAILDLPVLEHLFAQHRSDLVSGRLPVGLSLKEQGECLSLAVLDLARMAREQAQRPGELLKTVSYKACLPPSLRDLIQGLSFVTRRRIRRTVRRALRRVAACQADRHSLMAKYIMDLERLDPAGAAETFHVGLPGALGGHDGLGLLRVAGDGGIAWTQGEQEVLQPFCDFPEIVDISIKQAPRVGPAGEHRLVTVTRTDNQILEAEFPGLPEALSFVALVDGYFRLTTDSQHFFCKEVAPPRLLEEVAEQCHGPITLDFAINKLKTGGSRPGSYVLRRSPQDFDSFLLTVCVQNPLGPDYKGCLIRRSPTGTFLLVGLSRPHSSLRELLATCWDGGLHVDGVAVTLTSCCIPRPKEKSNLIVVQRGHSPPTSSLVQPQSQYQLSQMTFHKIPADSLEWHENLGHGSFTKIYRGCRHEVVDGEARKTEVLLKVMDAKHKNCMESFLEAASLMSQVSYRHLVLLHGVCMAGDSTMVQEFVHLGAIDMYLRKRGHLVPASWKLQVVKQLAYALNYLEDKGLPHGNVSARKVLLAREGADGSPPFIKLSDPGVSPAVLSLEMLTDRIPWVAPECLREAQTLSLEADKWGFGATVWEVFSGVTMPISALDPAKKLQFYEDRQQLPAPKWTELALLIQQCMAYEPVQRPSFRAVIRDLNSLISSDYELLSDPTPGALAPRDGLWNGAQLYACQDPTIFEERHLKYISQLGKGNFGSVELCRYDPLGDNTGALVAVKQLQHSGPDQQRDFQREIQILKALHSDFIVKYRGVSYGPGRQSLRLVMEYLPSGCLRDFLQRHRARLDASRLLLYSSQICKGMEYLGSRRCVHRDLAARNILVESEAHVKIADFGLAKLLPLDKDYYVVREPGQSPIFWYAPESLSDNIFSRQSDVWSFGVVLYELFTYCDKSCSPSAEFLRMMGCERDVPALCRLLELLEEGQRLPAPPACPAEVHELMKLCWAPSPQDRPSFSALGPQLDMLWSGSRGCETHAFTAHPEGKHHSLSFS
# [17] = biological target: T2, Tyrosine-protein kinase JAK3 (Homo sapiens); conditions: at 1 µM
# [18] = biological target: Vascular endothelial growth factor receptor 2 (Homo sapiens) (UniProt P35968); conditions: at 0.1 µM
# [19] = biological target: Vascular endothelial growth factor receptor 2 (Homo sapiens) (UniProt P35968); conditions: at 1 µM
# [20] = biological target: Mast/stem cell growth factor receptor Kit (Homo sapiens) (UniProt P10721); conditions: at 0.1 µM;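 note: values are mean inhibition of KIT, from the GSK PKIS dataset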
# Sequence of Mast/stem cell growth factor receptor Kit (Homo sapiens) (P10721 whole entry): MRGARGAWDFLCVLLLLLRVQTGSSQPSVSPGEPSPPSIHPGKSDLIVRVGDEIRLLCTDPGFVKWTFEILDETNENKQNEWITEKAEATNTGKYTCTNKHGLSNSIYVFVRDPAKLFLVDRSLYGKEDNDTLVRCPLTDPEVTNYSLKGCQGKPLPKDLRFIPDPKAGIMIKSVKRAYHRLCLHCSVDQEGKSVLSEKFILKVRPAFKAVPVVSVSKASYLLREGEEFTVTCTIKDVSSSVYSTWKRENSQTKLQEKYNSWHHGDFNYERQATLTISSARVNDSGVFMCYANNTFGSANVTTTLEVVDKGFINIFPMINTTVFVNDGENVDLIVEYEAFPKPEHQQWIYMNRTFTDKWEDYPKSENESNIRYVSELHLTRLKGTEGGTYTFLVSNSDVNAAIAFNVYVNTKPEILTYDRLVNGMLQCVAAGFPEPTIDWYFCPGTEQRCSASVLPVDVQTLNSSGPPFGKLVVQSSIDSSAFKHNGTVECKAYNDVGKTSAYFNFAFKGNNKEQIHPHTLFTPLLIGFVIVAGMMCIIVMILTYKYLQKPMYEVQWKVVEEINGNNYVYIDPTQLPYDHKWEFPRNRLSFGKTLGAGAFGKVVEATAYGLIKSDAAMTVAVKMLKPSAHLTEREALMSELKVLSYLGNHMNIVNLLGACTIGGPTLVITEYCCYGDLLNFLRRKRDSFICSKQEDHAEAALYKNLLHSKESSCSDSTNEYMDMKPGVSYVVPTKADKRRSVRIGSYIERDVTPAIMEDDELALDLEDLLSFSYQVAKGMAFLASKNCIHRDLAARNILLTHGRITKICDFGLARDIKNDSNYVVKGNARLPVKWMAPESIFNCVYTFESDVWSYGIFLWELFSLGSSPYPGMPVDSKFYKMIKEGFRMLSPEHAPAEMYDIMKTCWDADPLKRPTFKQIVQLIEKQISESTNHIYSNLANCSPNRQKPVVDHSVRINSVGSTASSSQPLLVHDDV
# Sequence of Insulin receptor-related protein (Homo sapiens) (P14616 27-742 limits assumed): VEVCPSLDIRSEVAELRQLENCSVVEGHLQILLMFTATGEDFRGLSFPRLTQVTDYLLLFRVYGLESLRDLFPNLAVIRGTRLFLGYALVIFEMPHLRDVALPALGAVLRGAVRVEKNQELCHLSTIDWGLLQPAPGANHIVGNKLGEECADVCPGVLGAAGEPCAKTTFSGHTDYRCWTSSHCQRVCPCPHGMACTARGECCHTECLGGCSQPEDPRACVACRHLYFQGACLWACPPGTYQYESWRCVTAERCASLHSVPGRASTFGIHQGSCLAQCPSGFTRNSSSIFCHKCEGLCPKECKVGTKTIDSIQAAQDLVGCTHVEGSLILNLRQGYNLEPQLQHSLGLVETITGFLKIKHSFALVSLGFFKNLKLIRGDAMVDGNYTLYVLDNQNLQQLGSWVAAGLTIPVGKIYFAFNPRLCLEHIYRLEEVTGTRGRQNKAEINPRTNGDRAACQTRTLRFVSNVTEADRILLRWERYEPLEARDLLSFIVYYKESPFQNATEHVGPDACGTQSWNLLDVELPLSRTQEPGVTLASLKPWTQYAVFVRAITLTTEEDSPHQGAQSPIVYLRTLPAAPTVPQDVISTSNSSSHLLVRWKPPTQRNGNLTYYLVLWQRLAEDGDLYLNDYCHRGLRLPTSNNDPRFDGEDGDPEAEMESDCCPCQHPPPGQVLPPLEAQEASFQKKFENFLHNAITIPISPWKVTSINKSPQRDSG
# Sequence of Insulin receptor-related protein (Homo sapiens) (P14616 747-1297 limits assumed): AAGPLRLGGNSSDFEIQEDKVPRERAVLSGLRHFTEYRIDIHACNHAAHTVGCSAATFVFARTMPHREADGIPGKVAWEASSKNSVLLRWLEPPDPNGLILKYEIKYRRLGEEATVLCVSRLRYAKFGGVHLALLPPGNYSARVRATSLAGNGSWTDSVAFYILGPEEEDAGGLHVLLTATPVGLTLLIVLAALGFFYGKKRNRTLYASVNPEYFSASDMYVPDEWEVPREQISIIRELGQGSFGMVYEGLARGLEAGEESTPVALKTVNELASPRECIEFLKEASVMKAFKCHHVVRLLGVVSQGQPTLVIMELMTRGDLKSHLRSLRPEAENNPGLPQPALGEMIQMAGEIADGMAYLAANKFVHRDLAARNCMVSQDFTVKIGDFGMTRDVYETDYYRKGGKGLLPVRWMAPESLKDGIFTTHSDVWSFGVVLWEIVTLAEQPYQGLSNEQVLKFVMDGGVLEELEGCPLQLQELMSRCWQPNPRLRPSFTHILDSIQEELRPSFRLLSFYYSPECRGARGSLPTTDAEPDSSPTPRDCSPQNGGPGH
# Sequence of Tyrosine-protein kinase HCK (Homo sapiens) (P08631 2-526 limits assumed): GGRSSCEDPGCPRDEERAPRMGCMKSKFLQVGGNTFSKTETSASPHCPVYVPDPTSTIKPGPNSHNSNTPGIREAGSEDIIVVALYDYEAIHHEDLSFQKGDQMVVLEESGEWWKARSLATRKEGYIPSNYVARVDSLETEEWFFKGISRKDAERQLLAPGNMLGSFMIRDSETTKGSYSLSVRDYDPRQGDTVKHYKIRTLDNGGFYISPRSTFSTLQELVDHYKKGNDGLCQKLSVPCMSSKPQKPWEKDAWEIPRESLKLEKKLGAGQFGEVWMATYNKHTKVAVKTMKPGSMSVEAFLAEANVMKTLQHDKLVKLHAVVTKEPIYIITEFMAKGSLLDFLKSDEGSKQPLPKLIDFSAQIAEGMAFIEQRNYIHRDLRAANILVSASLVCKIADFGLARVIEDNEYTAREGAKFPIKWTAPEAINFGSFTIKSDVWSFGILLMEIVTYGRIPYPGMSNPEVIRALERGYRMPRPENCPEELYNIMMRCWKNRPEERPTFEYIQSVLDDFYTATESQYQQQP
# Sequence of Insulin receptor (Homo sapiens) (P06213 28-758 limits assumed): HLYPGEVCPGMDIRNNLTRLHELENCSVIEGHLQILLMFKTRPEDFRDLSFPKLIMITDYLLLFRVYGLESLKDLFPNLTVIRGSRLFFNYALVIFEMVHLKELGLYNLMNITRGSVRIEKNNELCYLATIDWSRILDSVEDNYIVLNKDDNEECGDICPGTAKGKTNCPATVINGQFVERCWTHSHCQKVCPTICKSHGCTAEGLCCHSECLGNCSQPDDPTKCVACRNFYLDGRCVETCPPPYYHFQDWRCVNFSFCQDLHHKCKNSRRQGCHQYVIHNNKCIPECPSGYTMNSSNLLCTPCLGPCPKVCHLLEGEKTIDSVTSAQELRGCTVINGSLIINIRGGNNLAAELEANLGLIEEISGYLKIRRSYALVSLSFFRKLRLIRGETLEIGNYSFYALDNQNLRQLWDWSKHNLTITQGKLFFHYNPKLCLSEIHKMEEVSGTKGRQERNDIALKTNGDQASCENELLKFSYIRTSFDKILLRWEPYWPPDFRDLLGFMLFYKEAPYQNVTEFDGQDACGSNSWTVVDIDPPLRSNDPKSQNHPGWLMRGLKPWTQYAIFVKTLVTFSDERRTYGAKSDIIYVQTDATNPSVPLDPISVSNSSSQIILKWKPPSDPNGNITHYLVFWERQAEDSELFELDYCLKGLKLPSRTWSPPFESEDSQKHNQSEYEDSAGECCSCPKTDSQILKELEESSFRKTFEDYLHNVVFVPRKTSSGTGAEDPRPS
# Sequence of Insulin receptor (Homo sapiens) (P06213 763-1382 limits assumed): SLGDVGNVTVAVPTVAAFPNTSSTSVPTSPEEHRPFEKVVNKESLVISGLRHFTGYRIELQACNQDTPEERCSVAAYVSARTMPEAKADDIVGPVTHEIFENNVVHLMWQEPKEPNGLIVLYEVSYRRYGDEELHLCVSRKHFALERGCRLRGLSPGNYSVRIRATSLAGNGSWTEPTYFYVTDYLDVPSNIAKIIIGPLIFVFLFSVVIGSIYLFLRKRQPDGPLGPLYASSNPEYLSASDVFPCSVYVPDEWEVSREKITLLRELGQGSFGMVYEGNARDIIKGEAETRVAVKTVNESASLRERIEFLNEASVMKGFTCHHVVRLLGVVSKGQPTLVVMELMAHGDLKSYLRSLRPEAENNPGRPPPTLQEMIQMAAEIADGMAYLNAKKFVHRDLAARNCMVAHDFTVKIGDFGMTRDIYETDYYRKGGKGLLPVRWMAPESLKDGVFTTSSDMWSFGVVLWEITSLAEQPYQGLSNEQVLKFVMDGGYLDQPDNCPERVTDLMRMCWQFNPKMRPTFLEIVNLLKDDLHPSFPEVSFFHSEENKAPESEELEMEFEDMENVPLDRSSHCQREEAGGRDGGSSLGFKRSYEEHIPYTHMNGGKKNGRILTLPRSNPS
# Sequence of Tyrosine-protein kinase Fyn (Homo sapiens) (P06241 2-537 limits assumed): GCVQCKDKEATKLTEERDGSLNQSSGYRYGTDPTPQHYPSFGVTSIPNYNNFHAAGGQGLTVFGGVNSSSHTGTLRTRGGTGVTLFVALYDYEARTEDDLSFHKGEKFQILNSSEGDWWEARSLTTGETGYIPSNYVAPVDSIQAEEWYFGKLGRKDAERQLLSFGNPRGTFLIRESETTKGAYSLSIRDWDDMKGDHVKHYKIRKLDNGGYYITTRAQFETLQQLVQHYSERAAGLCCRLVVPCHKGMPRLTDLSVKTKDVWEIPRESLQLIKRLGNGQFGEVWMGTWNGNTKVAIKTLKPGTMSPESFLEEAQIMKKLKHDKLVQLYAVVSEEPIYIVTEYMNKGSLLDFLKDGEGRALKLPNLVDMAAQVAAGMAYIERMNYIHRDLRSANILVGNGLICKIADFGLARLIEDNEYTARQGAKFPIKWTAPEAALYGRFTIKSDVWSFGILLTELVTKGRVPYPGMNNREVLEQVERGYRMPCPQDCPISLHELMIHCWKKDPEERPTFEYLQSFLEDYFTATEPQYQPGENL
SMILES,inhibition [1] [%],inhibition [2] [%],inhibition [3] [%],inhibition [4] [%],inhibition [5] [%],inhibition [6] [%],inhibition [7] [%],inhibition [8] [%],inhibition [9] [%],inhibition [10] [%],inhibition [11] [%],inhibition [12] [%],inhibition [13] [%],inhibition [14] [%],inhibition [15] [%],inhibition [16] [%],inhibition [17] [%],inhibition [18] [%],inhibition [19] [%],inhibition [20] [%]
COc1cccc(-n2nc(C)c3c(N/N=C(\C)c4ccncc4)ncnc32)c1,4.54,1.01,3.38,-0.28,0.73,2.42,0.25,-2,-2.33,0.43,-0.01,0.91,4.07,-0.64,1.79,-1.14,0.38,1.62,4.01,1.56
COc1cc2ncn(-c3cc(OCc4ccccc4S(C)(=O)=O)c(C#N)s3)c2cc1OC,76.8,16.2,61.8,4.3,5.83,5.14,5.1,3.69,3.13,2.84,11.5,3.78,5.39,2.72,29.4,5.19,55,25.6,67.3,5.42
O=C1Nc2ccccc2/C1=C/Nc1ccc2[nH]c(=O)[nH]c2c1,10.9,7.89,21.5,7.08,24.8,8.02,32.4,3.85,6.41,1.78,5.35,3.96,20.8,1.12,1.93,-1.44,8.66,13.7,48.1,–
NS(=O)(=O)c1ccc(N/N=C2\C(=O)Nc3ccc(Cl)cc32)cc1,8.06,5,11.4,6.7,4.64,1.04,2.77,3.26,3.42,0.97,4.1,4.77,11.7,1.28,1.55,-2.01,1.21,1.7,16.9,41.3
CS(=O)(=O)CCNCc1nc(-c2ccc3ncnc(Nc4ccc(OCc5cccc(C(F)(F)F)c5)cc4)c3c2)cs1,3.35,3.91,5.68,4.43,3.36,1.31,3.15,-0.71,1.53,1.21,2.53,1.05,3.96,1.09,3.08,-0.8,1.6,2.88,9.28,1.96
[O-][S+]1CCN(Cc2ccc(-c3ccc4ncnc(Nc5ccc(OCc6ccccc6)c(Cl)c5)c4c3)o2)CC1,4.61,2.6,3.96,14.4,10.7,2,3.55,-1.65,0.75,0.08,1.13,1.27,2.62,0.66,-0.25,-1.01,-0.24,0.96,4,1.98
Cc1cc(O)cc(C)c1/C=C/c1cncc(C(=O)N(C)C)c1,4.2,4.54,10.8,2.54,5.15,2.68,0.32,2.71,1,1.43,1.94,4.52,5.42,1.7,3.22,-0.76,1.31,7.06,12.3,4.12
N#Cc1c(NC(=O)c2ccccc2F)sc2c1CCCC2,3.17,-1.54,0.95,-4.1,0.01,1.34,-1.12,-1.06,-1.27,-1,0.32,0.4,-1.49,-0.7,-1.01,-1.04,2.45,-3.31,-0.36,-4.4
COc1ccc2ncnc(Nc3ccc(OCc4ccccc4)cc3)c2c1,10.2,2.78,8.33,0.69,0.08,0.98,3.05,1.39,2.07,0.5,1.7,1.35,3.3,1.02,0.06,0.27,0.67,1.51,3,3.24
O=S(=O)(CCOCc1ccc(-c2ccc3ncnc(Nc4ccc(OCc5cccc(F)c5)c(Cl)c4)c3c2)o1)c1ccccc1,0.6,3.81,6.35,13,8.7,1.87,3.13,-2.12,0.31,-0.7,1,1.54,2.21,0.38,0.42,0.16,2.6,1.71,8,1.81
N#Cc1cccc(Nc2nccc(-c3cnn4ncccc34)n2)c1,39.2,7.16,35.9,8.04,38.2,9.03,40.9,3.98,10.8,2.91,21.1,2.54,14.9,2.15,22.1,5.73,36.2,12.1,43.9,78.3
Cc1cc(-c2ccccn2)cc(C)c1/C=C/c1cncc(-c2nn[nH]n2)c1,9.92,7.16,17.3,16.5,10.9,5.7,5.57,0.66,2.24,0.82,0.66,4.47,3.3,2.08,2.43,0.16,0.72,3.45,14.2,4.89
C[C@@H](Oc1cc(-n2cnc3ccc(OC[C@@H](O)CO)cc32)sc1C(N)=O)c1ccccc1Cl,5.15,-0.15,6.39,-1.52,-0.34,0.87,0.26,-2.17,-2.11,0.28,0.81,-2.88,0.21,-0.63,0.06,-0.17,19.7,1.39,22.2,-0.46
